Screen size: about 1,200 compounds; about 85 (7%) were called active. Calls follow the shape of the full dose curve. The entries come from a sample that favours actives as a whole.
Target: Beta-2 adrenergic receptor (Homo sapiens) (UniProt P07550)
Assay: qHTS assay of beta-arrestin-biased ligands of beta2-adrenergic receptor: Hit Validation with GloSensor; as to activation: 0% is about no effect
Settings: W9-Glo22F cells, GloSensor cAMP luminescence, beta2AR agonism; series mostly up to 46.1 µM; activation: at the top concentration
Excerpt: The concept of biased agonism is an emerging concept of molecular pharmacology which proposes that seven transmembrane receptors (7TMRs) or G protein-coupled receptors (GPCRs), exist in multiple signaling conformations and complexes and that ligands (either agonists or antagonists) can induce signaling biased responses for distinct signal transduction cascades.
Furthermore, accumulating evidence over the last decade has drawn attention to a novel function of beta-arrestins as signal transducers that scaffold various signaling molecules upon activation of 7TMRs. […] This beta-arrestin-biased signaling presumably leads to distinct physiological outcomes from those by G protein activation.
Additionally, the active receptor conformations which […] on this beta-arrestin signaling are likely different from those activating G protein signaling
The goal of this screening project is to discover and optimize novel beta-arrestin-biased ligands for beta2-AR signaling. A luminescent cell-based assay for beta2-AR-mediated agonism, known as the Tango assay, has been validated in which ligand binding of a recombinant beta2-AR and subsequent recruitment of a recombinant beta-arrestin lead to the release of the transcriptional activator tTA, which upregulates transcription of a tTA-responsive luciferase gene. […] After compounds were identified in this primary screen, they were tested in a counter screen that used luminescence as measure through the GloSensor reagent.
NIH Molecular Libraries Probe Production Network [MLPCN]
NIH Chemical Genomics Center [NCGC]
PI: Bryan Roth (UNC) and Bob Lefkowitz (Duke)
2 uL of W9-Glo22F cells are dispensed into a white 1536-well plate. They are incubated overnight at 37 deg C at 5% CO2. 23 nL of compounds and controls are pinned into the wells. Then 2 uL of GloSensor is added and the plate is incubated for 10 min at room temperature.The plates are then read on the ViewLux for luminescence.
Potency is read from the fitted curve at half-maximal effect.

Sequence of Beta-2 adrenergic receptor (Homo sapiens) (P07550 whole entry, looked up): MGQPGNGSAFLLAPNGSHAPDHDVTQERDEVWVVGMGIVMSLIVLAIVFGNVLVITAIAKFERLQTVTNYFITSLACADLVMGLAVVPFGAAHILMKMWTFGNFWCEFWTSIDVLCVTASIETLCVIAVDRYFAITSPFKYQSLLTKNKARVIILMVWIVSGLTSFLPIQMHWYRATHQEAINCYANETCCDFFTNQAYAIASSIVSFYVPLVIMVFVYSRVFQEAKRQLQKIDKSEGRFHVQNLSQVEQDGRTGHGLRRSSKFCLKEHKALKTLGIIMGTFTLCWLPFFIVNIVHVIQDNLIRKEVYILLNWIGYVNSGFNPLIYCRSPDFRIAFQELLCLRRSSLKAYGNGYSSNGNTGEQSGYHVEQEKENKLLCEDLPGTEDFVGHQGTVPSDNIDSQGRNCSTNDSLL

Compound	activation	Potency
COc1cccc(OCc2cc(C(=O)N3C[C@H]4C[C@@H](C3)c3cccc(=O)n3C4)no2)c1	0.306% (inactive)	–
c1cncc(C2Nc3cccc4cccc(c34)N2)c1	0% (inactive)	–
CNCC(O)c1ccc(OC(=O)C(C)(C)C)c(OC(=O)C(C)(C)C)c1 (stereo not given)	–	0.259 µM (active)
COC(=O)C1=C(c2ccc(-c3ccccc3)c(F)c2)C[C@@H]2CC[C@H]1N2C(=O)NCc1ccco1	-2.33% (inactive)	–
OC12ONC(c3ccccn3)C1N1CCC2CC1 (stereo not given)	1.16% (inactive)	–
COC(=O)C1=C(c2ccc(OCc3ccccc3)cc2)C[C@@H]2CC[C@H]1N2C(=O)NCc1ccc(OC)c(OC)c1	–	4.11 µM (active)
COC(=O)C1=C(c2ccc(-c3ccccc3)c(F)c2)C[C@@H]2CC[C@H]1N2C(=O)NCCOc1ccc(OC)cc1	-2.33% (inactive)	–
COC(=O)C1=C(c2ccc(OCc3ccccc3)cc2)C[C@@H]2CC[C@H]1N2C(=O)NCc1cccc(C(F)(F)F)c1	-2.33% (inactive)	–
COC(=O)C1=C(c2ccc(OCc3ccccc3)cc2)C[C@@H]2CC[C@H]1N2C(=O)NCc1cccc(OC)c1	-1.16% (inactive)	–
O=C1NC(=O)N(Cc2ccccc2)C(=O)/C1=C/C=C/c1ccco1	-0.857% (inactive)	–
Clc1ccc2c(c1)C(c1ccccc1Cl)=NCc1nnc(N3CCN(CCOc4ccccc4)CC3)n1-2	0.153% (inactive)	–
O=c1c2ccccc2nc(/C=C/c2ccc(O)c(O)c2)n1-c1ccccc1	–	32.6 µM (active)
COc1cccc(C(=O)C2CCCN(Cc3cccc(C)n3)C2)c1 (stereo not given)	-0.153% (inactive)	–
COC(=O)C1=C(c2ccc(F)cc2F)C[C@@H]2CC[C@H]1N2C(=O)NCCNC(C)=O	-2.33% (inactive)	–
COC(=O)C1=C(c2ccc(OC)c(OC)c2)C[C@@H]2CC[C@H]1N2C(=O)NCc1cccc2ccccc12	0% (inactive)	–
